Screens deposited in PubChem BioAssay by National Center for Advancing Translational Sciences (NCATS).
This is a sample that favours compounds with a hit; in the whole collection about 1.7% have one here.
TrxR1 substrate – rat thioredoxin reductase 1 substrate activity | Potency, µM (series often up to 114 µM), inactives show at the top dose activity change, negative = substrate turnover | 390,000 compounds, 0.01% hits | AID 588456 | purified TrxR1 substrate turnover, NADPH consumption readout | O89049; further: on the % scale 0 is the no-effect control and ±100 the full control effect; nearly all actives have a fitted effect of over 50% in size
Target sequence (O89049 whole entry, looked up): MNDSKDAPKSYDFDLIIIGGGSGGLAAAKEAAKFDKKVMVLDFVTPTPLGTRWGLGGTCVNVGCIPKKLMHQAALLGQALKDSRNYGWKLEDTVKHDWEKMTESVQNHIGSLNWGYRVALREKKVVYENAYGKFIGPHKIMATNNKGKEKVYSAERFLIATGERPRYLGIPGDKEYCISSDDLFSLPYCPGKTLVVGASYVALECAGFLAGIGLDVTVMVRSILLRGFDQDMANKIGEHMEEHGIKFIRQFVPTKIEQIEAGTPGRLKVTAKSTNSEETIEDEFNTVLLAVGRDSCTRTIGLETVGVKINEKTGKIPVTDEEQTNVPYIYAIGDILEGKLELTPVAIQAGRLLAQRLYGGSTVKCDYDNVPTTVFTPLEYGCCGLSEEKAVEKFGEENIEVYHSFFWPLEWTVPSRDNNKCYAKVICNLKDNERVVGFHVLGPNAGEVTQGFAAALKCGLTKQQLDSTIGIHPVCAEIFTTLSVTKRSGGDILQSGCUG
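Rat TrxR1, dispensed at 90 nM, was prereduced with 400 uM NADPH (final) for 5 min at ~22 deg C, then incubated with compound 15 min before 400 uM selenite. A first-read NADPH fluorescence drop versus no-compound background flagged substrates.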
12-LOX inh – blocks human arachidonate 12S-lipoxygenase; P18054; purified 12hLO, xylenol orange hydroperoxide absorbance; Potency, µM (top dose mostly 108 µM), for inactives: top-dose activity change, negative = inhibition, hits mostly inhibitors; 580,000 compounds, 1.1% hits; further: on the % scale 0 is the no-effect control and ±100 the full control effect
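Purified human 12hLO at 150 nM in 25 mM Hepes, 0.01% Triton X-100, pH 7.0, preincubated 15 min at room temperature with compound. Reaction started with 40 uM arachidonic acid, 30 min at room temperature. Hydroperoxide measured by Fe-xylenol orange, 573/405 nm absorbance ratio.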
Apoferritin bind – binds horse apoferritin like a general anesthetic; P02791; apoferritin/1-aminoanthracene competitive binding, fluorescence; Potency, µM (titrated, usually from 77.5 µM), for the others: top-dose activity change, negative = displacement, most hits filed as inhibitors; 350,000 compounds, 0.074% hits; AID 485281; further: on the % scale 0 is the no-effect control and ±100 the full control effect; nearly all actives have a fitted effect of over 20% in size
Target sequence (P02791 2-175 limits assumed): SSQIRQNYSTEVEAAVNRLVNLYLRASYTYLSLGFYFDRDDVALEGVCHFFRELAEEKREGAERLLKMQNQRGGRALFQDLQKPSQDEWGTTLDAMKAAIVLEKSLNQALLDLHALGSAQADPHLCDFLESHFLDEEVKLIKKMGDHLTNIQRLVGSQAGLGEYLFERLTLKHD
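Steps: apoferritin (10 uM) was premixed with half-saturated 1-AMA in PBS, compounds were pin-transferred, plates stood 10 min at room temperature, fluorescence was read at 380/535 nm, and curves were fitted with a Hill equation.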
Glioma ERSR ind – ER stress response induction in glioma; 420,000 compounds, 0.02% hits; Potency, µM, inactives show at the highest dose activation, usual class: activators; U87-MG GRP78 promoter luciferase reporter, 16 h; further: series mostly up to about 76 µM; % of control where 0% means no effect; nearly all actives have a fitted effect of over 35% in size
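Stably transfected U87-MG glioma cells carrying a GRP78-based luciferase sensor; 16 h compound incubation. Luminescence end-point read 10 min after Bright-Glo addition at room temperature.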
IDH1 R132H inh – inhibitors of human mutant IDH1 R132H; O75874; IDH1-R132H enzyme, NADPH consumption, diaphorase/resazurin fluorescence; Potency, µM (top dose mostly 76.6 µM), inactives show at the highest dose activity change, negative = inhibition, most hits filed as inhibitors; 390,000 compounds, 0.093% hits; further: on the % scale 0 is the no-effect control and ±100 the full control effect; nearly all actives have a fitted effect of over 65% in size
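IDH1-R132H (0.5 ug/mL dispensed) in pH 7.5 Tris buffer was preincubated 30 min with compound, then given a substrate mix of 0.016 mM NADPH and 2 mM alpha-KG for 80 min at room temperature; remaining NADPH was read by diaphorase/resazurin fluorescence.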
TrxR1 inh – rat TrxR1 inhibition | recombinant rTrxR1, NADPH fluorescence consumption, selenite substrate | Potency, µM (doses to about 114 µM), for the others: top-dose activity change, negative = inhibition, actives largely listed as inhibitors | 390,000 compounds, 1% hits; further: on the % scale 0 is the no-effect control and ±100 the full control effect; nearly all actives have a fitted effect of over 65% in size
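Rat TrxR1 (90 nM in the dispensed reagent) was pre-reduced with 400 uM NADPH for 5 min at room temperature, then incubated with compound for 15 min. After 400 uM selenite was added, NADPH fluorescence (Ex 340/Em 450 nm) was followed for 8 min.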
* marks the source's active call; other numbers are inactive results; ! = not active in a repeat; [ ] = remark or other dose. The call rests on the fitted dose curve; in most records, active means well fitted curve in the direction sought with a large enough effect; inconclusive means small, poorly fitted or top-dose-only effect, or another doubt; inactive means no such curve, though single readings can be large; an effect the other way counts as inactive or inconclusive. Potency means the concentration at half of the fitted maximal effect.

What do the screens show for `COc1ccc(-c2nnc3ccc(Oc4ccc(NC(C)=O)cc4)nn23)cc1`?
12-LOX inh: 6.0%

What do the screens show for `CC1(C)C2CC=C(/C=N/NC(=S)NCc3ccccc3)C1C2` (centres undefined)?
12-LOX inh: 35.5µM*

Results for O=c1cc(CN2CCC(Cc3ccccc3)CC2)c2cc(O)c(-c3ccccc3)cc2o1 ?
12-LOX inh: -14.7%

How did O=C(C1CCCC1)N1CC2(CCN(CC3CC3)C2)Cc2ccccc21 (centres undefined) do in these assays?
12-LOX inh: 0.2%[6.33 µM]

Results for CN(C)CCCNS(=O)(=O)c1ccc(N2CCN(Cc3ccc4c(c3)OCO4)CC2)c([N+](=O)[O-])c1 ?
TrxR1 substrate: 1.2%; 12-LOX inh: 2.82µM*; Apoferritin bind: -2.8%; Glioma ERSR ind: 3.1%; IDH1 R132H inh: -1.8%; TrxR1 inh: 13.9%

What do the screens show for `CCOC(=O)C(=O)Nc1ccc(O)c(C(=O)OC)c1`?
12-LOX inh: 17.0%

Results for COc1ccccc1NC(=O)c1c(C)nc2ccccc2c1C(=O)O ?
TrxR1 substrate: -0.1%; 12-LOX inh: 14.1µM*; Apoferritin bind: 9.2%; Glioma ERSR ind: -0.3%; IDH1 R132H inh: 17.6%; TrxR1 inh: 7.4%

Results for Cc1ccc(-c2n[nH]c3c2C(c2cccc(O)c2)N(c2ccc(C(=O)O)cc2)C3=O)cc1 (centres undefined) ?
TrxR1 substrate: 3.3%; 12-LOX inh: inconclusive; Apoferritin bind: 0.9%; Glioma ERSR ind: -1.4%; IDH1 R132H inh: 7.4%; TrxR1 inh: 9.3%

Results for C#CCOCCOCCOCCNc1nc(N2CCN(C(=O)[C@H](CC(N)=O)n3cc(C(N)[C@@H](C)CC)nn3)CC2)nc(N2CCN(C(=O)[C@H](CCCCN)n3cc([C@@H](N)CC(N)=O)nn3)CC2)n1 (some centres undefined) ?
TrxR1 substrate: 9.8%[57.1 µM]; 12-LOX inh: -4.6%; Glioma ERSR ind: -3.9%; IDH1 R132H inh: -4.2%; TrxR1 inh: -3.0%[57.1 µM]

Results for O=C(Cc1ccc(N(Cc2ccc(F)cc2)C(=O)c2ccco2)cc1)NCc1ccc(F)cc1 ?
12-LOX inh: 31.6µM*

How did O=C1Cc2cc(-c3csc(-c4ccc(F)cc4)n3)cc3c2N1CCC3 do in these assays?
12-LOX inh: -1.4%

How did O=C(NCCc1ccc(O)c(O)c1)C1COc2ccccc2O1 (centres undefined) do in these assays?
TrxR1 substrate: 3.8%; 12-LOX inh: inconclusive; Apoferritin bind: -9.5%; Glioma ERSR ind: inconclusive; IDH1 R132H inh: -3.8%; TrxR1 inh: 44.7µM*

What do the screens show for `CC(C)=C(NC(=O)c1ccccc1)C(=O)N1CCOCC1`?
TrxR1 substrate: 12.8%; 12-LOX inh: 3.0%[57.4 µM]; Apoferritin bind: -7.2%; Glioma ERSR ind: 1.7%; IDH1 R132H inh: 1.9%; TrxR1 inh: 21.5%

How did COc1ccc(C(C(=O)NC2CCCC2)N(C(=O)c2snc(C(N)=O)c2N)c2ccccc2OC)cc1OC (centres undefined) do in these assays?
TrxR1 substrate: 25.6%; 12-LOX inh: -3.1%; Apoferritin bind: -5.8%; Glioma ERSR ind: -2.6%; IDH1 R132H inh: -6.7%; TrxR1 inh: 15.8%

How did CCOc1ccc(CC(=O)N2CCC(Cc3nc(-c4ccccc4)no3)CC2)cc1 do in these assays?
12-LOX inh: 9.7%

What do the screens show for `CCCN1CCN(C(=O)c2oc3ccccc3c2NC(=O)COc2ccc(OC)cc2)CC1`?
TrxR1 substrate: 4.7%; 12-LOX inh: 36.1%; Apoferritin bind: -3.3%; Glioma ERSR ind: -4.6%; IDH1 R132H inh: 2.5%; TrxR1 inh: 22.4µM*

How did Cc1c(C(=O)NCc2nnc3n2CCCCC3)oc2ccc(Cl)cc12 do in these assays?
12-LOX inh: 2.8%

Results for O=C(Nc1ccccc1)c1nnsc1S(=O)c1ccc(Cl)cc1 (centres undefined) ?
TrxR1 substrate: 9.9%[57.1 µM]; 12-LOX inh: 14.1µM*; Apoferritin bind: inconclusive; Glioma ERSR ind: -15.4%; IDH1 R132H inh: -0.1%; TrxR1 inh: 1.26µM*

How did CCC(C)c1ccc(NC(=S)Nc2ccc(OC)cc2)cc1 (centres undefined) do in these assays?
TrxR1 substrate: -3.2%; 12-LOX inh: 44.7µM*; Apoferritin bind: inconclusive; Glioma ERSR ind: 3.2%; IDH1 R132H inh: 7.6%; TrxR1 inh: -2.0%

How did Oc1cccc(/C=N/N(Cc2ccccc2)c2ccccc2)c1 do in these assays?
TrxR1 substrate: -5.5%[57.1 µM]; 12-LOX inh: 50.1µM*; Apoferritin bind: -4.1%; Glioma ERSR ind: -14.2%; IDH1 R132H inh: 8.8%; TrxR1 inh: 16.8%[57.1 µM]

What do the screens show for `C[C@H](O)[C@@H]1C(=O)N2CCc3c([nH]c4ccccc34)[C@@H]2C[C@@H]1N(C)S(=O)(=O)c1ccccc1`?
12-LOX inh: inconclusive; Glioma ERSR ind: -2.7%; IDH1 R132H inh: -6.8%

How did Cc1ccc(-c2ccc(=O)n(CC(=O)Nc3ccc(C)cc3Cl)n2)cc1 do in these assays?
TrxR1 substrate: 0.0%; 12-LOX inh: -5.4%; Apoferritin bind: 10µM*; Glioma ERSR ind: 0.5%; IDH1 R132H inh: 0.0%; TrxR1 inh: 9.8%

What do the screens show for `Cc1ccc(C)c(-c2ccc(=O)n(Cc3c(F)cccc3Cl)n2)c1`?
TrxR1 substrate: -14.3%; 12-LOX inh: 0.0%; Apoferritin bind: 44.7µM*!; Glioma ERSR ind: 3.8%; IDH1 R132H inh: 40.1%; TrxR1 inh: -11.7%

What do the screens show for `C[S+](=O)([O-])N1CCCC(c2nn(-c3ccccc3)c(=O)[nH]2)C1` (centres undefined)?
12-LOX inh: 33.5%[176 µM]

How did CCCN1C(=O)c2ccccc2NC1c1ccc(OC)c(COc2cccc(OC)c2)c1 (centres undefined) do in these assays?
TrxR1 substrate: 41.8%; Glioma ERSR ind: -3.8%; TrxR1 inh: 47.9%

Results for Cc1ccc([C@H]2Nc3ccc(S(=O)(=O)Nc4cccc(Cl)c4C)cc3[C@H]3C=CC[C@H]32)cc1 ?
TrxR1 substrate: 5.1%; 12-LOX inh: 39.8µM*; Apoferritin bind: inconclusive; Glioma ERSR ind: -4.6%; IDH1 R132H inh: 4.9%; TrxR1 inh: 10.0%

What do the screens show for `Cc1ccc(NC(=O)CCc2ncc(-c3c(F)cccc3F)o2)nc1`?
12-LOX inh: 32.4%

What do the screens show for `C#CCNC(=O)c1nc(-c2cc(Cl)cc(Cl)c2)c2ccccn12`?
12-LOX inh: -14.6%[176 µM]

What do the screens show for `CCC(N)(CC)c1cn(CC2CCCN(S(C)(=O)=O)C2)nn1` (centres undefined)?
12-LOX inh: 20µM*

How did CC(NC(=O)/C(C#N)=C/c1ccc(Cl)c([N+](=O)[O-])c1)c1ccccc1 (centres undefined) do in these assays?
TrxR1 substrate: -5.1%; 12-LOX inh: inconclusive; Apoferritin bind: inconclusive; Glioma ERSR ind: -14.0%; IDH1 R132H inh: -3.5%; TrxR1 inh: 39.8µM*
